According to PubChem BioAssay AID1159580 (chemical genetic matrix, 2015):
The whole screen tested about 5,500 compounds, of which about 2,000 (36%) were called active. Not shown: some 18% with an inconclusive outcome. Rule as the data show it: active = normalized growth mostly below about 0.91 (no sharp cut-off); inconclusive = no clear call, values can overlap the other calls; inactive = mostly above about 0.92. Some of the results follow.

Test: chemical genetic growth profiling, strain panel (AID 1159580);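 also: tested at 20 µM; growth read once vehicle control cultures reached saturation at 30 °C; 1 = growth at the plate median or of vehicle wells; lower values mean less growth of the strain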
Conditions: S. cerevisiae deletion strains, growth OD

Measured: normalized growth

Fc1ccc(C(OCCN2CCN(CCCc3ccccc3)CC2)c2ccc(F)cc2)cc1
active: locus YCL061C, strain MRC1 (second series), hits give low values 0.881 | locus YDR150W, strain NUM1, hits give low values 0.78 | locus YDR363W, strain ESC2, hits give low values 0.851 | locus YGR078C, strain PAC10, hits give low values 0.868 | locus YGR229C, strain SMI1, hits give low values 0.0957 | locus YJR075W, strain HOC1, hits give low values 0.797 | locus YMR307W, strain GAS1, hits give low values 0.891 | locus YNL153C, strain GIM3, hits give low values 0.661 | locus YNL322C, strain KRE1, hits give low values 0.705 | locus YPL055C, strain LGE1, hits give low values 0.583
inactive: locus YAL040C, strain CLN3, hits give low values 1.02 | locus YER002W, strain NOP16, hits give low values 1.06 | locus YMR263W, strain SAP30, hits give low values 0.997 | locus YNL175C, strain NOP13, hits give low values 0.972 | locus YNL197C, strain WHI3, hits give low values 1.08 | locus YNL224C, strain SQS1, hits give low values 1.05 | locus YOR083W, strain WHI5 (second series), hits give low values 0.903
